PubChem BioAssay (NCATS)
Inconclusive results are not listed. Activity calls are given as the source filed them. Calls come from the whole dose curve; as a rule, active = well fitted inhibition curve with a large enough effect; inconclusive = small, poorly fitted or top-dose-only effect; inactive = flat fitted curve, though single readings scatter.

What was measured:
TAB113 = assay: qHTS profiling for inhibitors of Plasmodium falciparum proliferation (AID 504749); note: potency is the fitted concentration of half-maximal effect; settings: P. falciparum in erythrocytes, SYBR Green DNA, 72 h; series mostly up to 28.7 µM
In short: (§1)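 P. falciparum-infected erythrocytes (0.3% parasitemia, 2.5% hematocrit final) were exposed to compounds for 72 h at 37 C in 5% CO2, then lysed with SYBR Green buffer overnight at room temperature; parasite DNA fluorescence was normalized to artemisinin and DMSO controls.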

TAB165 = assay: as above; settings: P. falciparum in erythrocytes, SYBR Green DNA, 72 h; series mostly up to 28.7 µM
In short: as §1

W2 = assay: as above; settings: P. falciparum in erythrocytes, SYBR Green DNA, 72 h; series mostly up to 28.7 µM
In short: as §1

CRL-7250 = normal cell line; assay: Cytotoxic Profiling of Annotated Libraries Using Quantitative High-Throughput Screening (AID 1296008); settings: Five cell lines viability, CellTiter-Glo ATP luminescence, 48-72 h; max response: stronger effect = lower value; note: potency is the fitted concentration of half-maximal effect; for max response: % is set by controls: 0 for no effect and ±100 for the full control effect
In short: (§2)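 Compounds were pin-transferred onto cells and incubated 48 or 72 hr at 37 degree Celsius, 95% humidity. CellTiter-Glo was added, plates sat 10 min at room temperature, then ATP-coupled luminescence was imaged as the viability read-out.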

HEK293 = assay: as above; settings: Five cell lines viability, CellTiter-Glo ATP luminescence, 48-72 h; max response: stronger effect = lower value
In short: as §2

HaCat [1] = assay: as above; settings: Five cell lines viability, CellTiter-Glo ATP luminescence, 48-72 h; max response: stronger effect = lower value
In short: as §2

NIH3T3 = assay: as above; settings: Five cell lines viability, CellTiter-Glo ATP luminescence, 48-72 h; max response: stronger effect = lower value
In short: as §2

KB-3-1 = assay: as above; settings: Five cell lines viability, CellTiter-Glo ATP luminescence, 48-72 h; max response: stronger effect = lower value
In short: as §2

HEK293T = assay: qHTS assay to identify novel small-molecules to repurpose for Merkel cell carcinoma treatment (AID 1296009); settings: MCC and control cell lines, CellTiter-Glo viability, 72 h; at 44.8 µM (top of the series) unless noted
In short: (§3)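 Cells exposed to NPC (8-point) and MIPE (11-point) compound dilutions for 72 hr at 37 degree celsius; viability read by CellTiter-Glo luminescence, normalized to no-cell and DMSO in-plate controls.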

HACAT [2] = assay: as above; settings: MCC and control cell lines, CellTiter-Glo viability, 72 h; at 44.8 µM (top of the series) unless noted
In short: as §3
Note: nearly all actives have a fitted effect of over 60% in size.

O=C(O)P(=O)(O)O
inactive: Potency (TAB113) | Potency (TAB165) | Potency (W2) | outcome (CRL-7250) | max response (HEK293) 0.892% | max response (HaCat [1]) -5.53% | max response (NIH3T3) 4.83%

CCNC(=O)/C=C/c1cccc(Br)c1
inactive: Potency (TAB113) | Potency (W2) | outcome (CRL-7250) | max response (HEK293) -0.855% | max response (HaCat [1]) 0.498% | max response (KB-3-1) -0.104% | max response (NIH3T3) -21%

CC(C)[N+](C)(C)CC(O)COc1cccc2ccccc12 (configuration not stated)
inactive: Potency (TAB113) | Potency (W2) | max response (CRL-7250) -19.4% | max response (HEK293) -10.5% | max response (HaCat [1]) -6.06% | max response (KB-3-1) -4.04% | max response (NIH3T3) -0.944%

NS(=O)(=O)c1cc2c(cc1Cl)NC(CC1CCCC1)NS2(=O)=O (configuration not stated)
inactive: max response (CRL-7250) -2.46% | max response (HEK293) -7.58% | max response (HaCat [1]) -5.14% | max response (NIH3T3) 2.98%

NS(=O)(=O)c1ccc(Cl)c(S(N)(=O)=O)c1
inactive: Potency (TAB113) | Potency (TAB165) | Potency (W2) | max response (CRL-7250) -4.09% | outcome (HEK293) | max response (HaCat [1]) -3.23% | max response (NIH3T3) -4.55% | outcome (HEK293T)

Cc1cccc(C)c1NC(=O)c1ccccc1C(=O)O
inactive: Potency (TAB113) | Potency (TAB165) | Potency (W2) | outcome (CRL-7250) | max response (HEK293) 0.24% | max response (HaCat [1]) 1.31% | max response (NIH3T3) -5.01%

CCN(CC)CCNC(=O)c1cc(Br)c(N)cc1OC
inactive: Potency (TAB113) | Potency (TAB165) | max response (CRL-7250) 3.66% | max response (HEK293) -7.62% | max response (HaCat [1]) -11.9% | max response (NIH3T3) -9.42%

CC(=O)O[C@H]1C[C@@H]2CC[C@@H]3[C@H](CC[C@@]4(C)[C@H]3C[C@H]([N+]3(C)CCCCC3)[C@@H]4OC(C)=O)[C@@]2(C)C[C@@H]1N1CCCCC1
inactive: Potency (TAB113) | max response (CRL-7250) -0.866% | max response (HEK293) 1.01% | max response (HaCat [1]) 3.88% | max response (KB-3-1) -0.262% | max response (NIH3T3) 3.84%
active: Potency (W2) 12 µM

OCc1ccccn1
inactive: Potency (TAB113) | Potency (TAB165) | Potency (W2) | max response (CRL-7250) -1.84% | max response (HEK293) -1.39% | outcome (HaCat [1]) | max response (NIH3T3) -14.5% | outcome (HACAT [2])

Cl/C(=C\n1cncn1)c1ccc(Cl)cc1Cl
inactive: Potency (TAB113) | Potency (TAB165) | Potency (W2) | outcome (CRL-7250) | max response (HEK293) -2.88% | max response (HaCat [1]) -4.78% | max response (KB-3-1) 25.3% | max response (NIH3T3) 0.11%

CN(C)CCN1C(=O)c2ccccc2N(C)c2ccccc21
inactive: max response (CRL-7250) -7.77% | max response (HEK293) -1.88% | max response (KB-3-1) 3.06% | max response (NIH3T3) -0.0642%
active: Potency (W2) 2.13 µM

N=C(N)N1CCc2ccccc2C1
inactive: Potency (TAB113) | Potency (TAB165) | Potency (W2) | max response (CRL-7250) -4.65% | max response (HEK293) -8.82% | max response (KB-3-1) 4.15% | max response (NIH3T3) -1.16%

CN1CCN(C2=Nc3ccccc3Sc3ccc(Cl)cc32)CC1
inactive: max response (CRL-7250) -8.62% | max response (HEK293) -15.3% | max response (HaCat [1]) -2.52% | max response (NIH3T3) -1.36%
active: Potency (W2) 3.79 µM

CC(C)(C)NC[C@H](O)COc1nsnc1N1CCOCC1
inactive: max response (CRL-7250) -0.569% | max response (HEK293) 1.26% | max response (KB-3-1) 0.822% | max response (NIH3T3) -2.25%
active: Potency (TAB113) 6.31 µM | Potency (TAB165) 5.01 µM | Potency (W2) 1.51 µM

COc1cc(NS(=O)(=O)c2ccc(N)cc2)ncn1
inactive: Potency (TAB113) | Potency (TAB165) | Potency (W2) | outcome (CRL-7250) | max response (HEK293) -0.739% | max response (KB-3-1) -8.34% | max response (NIH3T3) -12.1%

COc1ccc(CN(CCN(C)C)c2ncccn2)cc1
inactive: Potency (TAB113) | Potency (TAB165) | max response (CRL-7250) 0.19% | outcome (HEK293) | max response (KB-3-1) -2.44% | max response (NIH3T3) -1.92% | outcome (HEK293T)
active: Potency (W2) 5.36 µM

CN1CCC(OC(c2ccccc2)c2ccccc2)CC1
inactive: outcome (CRL-7250) | max response (HEK293) -17.7% | max response (KB-3-1) -12.2% | outcome (NIH3T3)
active: Potency (W2) 3.22 µM

CCC(Cc1c(I)cc(I)c(N)c1I)C(=O)O (configuration not stated)
inactive: outcome (CRL-7250) | outcome (HEK293) | max response (KB-3-1) -8.27% | max response (NIH3T3) 2.99% | outcome (HEK293T)

Cc1ccc2c(Br)cc(Br)c(O)c2n1
inactive: max response (KB-3-1) 8.29%
active: Potency (TAB113) 12.6 µM | Potency (TAB165) 6.31 µM | Potency (CRL-7250) 21.1 µM | Potency (HEK293) 8.41 µM

O=S(=O)(O)c1ccc(O)cc1
inactive: Potency (TAB113) | Potency (TAB165) | Potency (W2) | max response (CRL-7250) -8.14% | max response (HEK293) 2.28% | max response (HaCat [1]) -3.34% | max response (NIH3T3) 1.54%

CC(=O)Oc1ccc(C)cc1
inactive: Potency (TAB113) | Potency (TAB165) | Potency (W2) | max response (CRL-7250) -8.74% | max response (HEK293) -1.12% | max response (KB-3-1) 5.93% | max response (NIH3T3) 2.4%

OC[C@H]1O[C@@H]2O[C@H]3[C@H](O)[C@@H](O)[C@@H](O[C@H]4[C@H](O)[C@@H](O)[C@@H](O[C@H]5[C@H](O)[C@@H](O)[C@@H](O[C@H]6[C@H](O)[C@@H](O)[C@@H](O[C@H]7[C@H](O)[C@@H](O)[C@@H](O[C@H]8[C@H](O)[C@@H](O)[C@@H](O[C@H]1[C@H](O)[C@H]2O)O[C@@H]8CO)O[C@@H]7CO)O[C@@H]6CO)O[C@@H]5CO)O[C@@H]4CO)O[C@@H]3CO
inactive: Potency (TAB113) | Potency (TAB165) | Potency (W2) | outcome (CRL-7250) | outcome (HEK293) | max response (KB-3-1) 3.96% | max response (NIH3T3) -2.76% | outcome (HEK293T)

CCOc1ccccc1C(N)=O
inactive: Potency (TAB113) | Potency (TAB165) | Potency (W2) | outcome (CRL-7250) | max response (HEK293) -2.36% | max response (HaCat [1]) 1.44% | outcome (NIH3T3)
